Measurements from ChEMBL document CHEMBL1857833, “Screening and optimization of specific chemical series against human African Trypanosomiasis (HAT)”.
Out of some 4,400 compounds screened, about 390 (8.9%) showed an effect of 50% or more. This is one part of a sample in which strong results are shown more often than they occur.

System: Trypanosoma brucei
Assay: DNDI: Inhibition of Human African Trypanosomiasis, SBRI 427, in vitro at 2 ug.mL-1
Format: functional

SMILES | % inhibition [%]
COc1ccc(OC)c(CCNCc2coc(-c3ccc(C(C)(C)C)cc3)n2)c1 | 74
COc1ccc(-c2nc(CNCCc3cc(OC)ccc3OC)co2)cc1 | 7
Cc1ccc(/C(=N/O)N2CC2C)c(Oc2cccc3ccccc23)n1 (stereo not given) | 12
Cc1cc(C)cc(Oc2ccc(/C(=N/O)N3CC3C)cn2)c1 (stereo not given) | 3
CC1CN1/C(=N\O)c1ccc(Oc2ccc3oc4ccccc4c3c2)nc1 (stereo not given) | 68
CC1CN1/C(=N\O)c1ccc(Oc2ccc3ccccc3c2)nc1 (stereo not given) | 8
COc1ccc(OC)c(CCNCc2coc(-c3ccccc3C)n2)c1 | 11
COc1ccc(OC)c(CCNCc2coc(-c3ccc(C)cc3)n2)c1 | 7
Cc1ccc(/C(=N/O)N2CC2C)c(Oc2cccc(C(C)C)c2)n1 (stereo not given) | -6
COc1ccc(Oc2nc(C)ccc2/C(=N/O)N2CC2C)cc1 (stereo not given) | 14
